This is part of a sample that, as a whole, favours compounds with a hit. Of some 83,000 tested, about 20% had one in any assay.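 Results are percent growth after 48 hours of single-concentration exposure. 100 means growth as in untreated cells, lower positive values show inhibition; negative values down to -100 show cell death.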 The source made the active and inactive calls. The calls were made as follows: active = growth percent below 10; inactive = the rest.
The molecules below were run on MDA-MB-435 melanoma (assay: NCI-60 one-dose screen, 48 h (100 = growth as untreated, 0 = no growth, -100 = all killed)). Details: 10 µM unless noted.
`CCC(=O)Nc1nnc(Cc2ccc(OC)c(OC)c2)s1` was tested, and the growth was -52% (active). With `NC(=O)c1cc(Cl)ccc1NC(=O)COc1ccccc1` the growth was -56.9% (active). With `CCC12CCC3c4ccc(O)cc4CCC3C1CC(O)C2O` (configuration not stated) the growth was -2.42% (active). `O=C1NC(=S)S/C1=C\c1cccc([N+](=O)[O-])c1` was tested, and the growth was 93.7% (inactive). In the case of `CCCCCn1c(=N)n(CC(O)COc2cccc(C)c2)c2ccccc21` (configuration not stated), the growth is reported as 6.94% (active). With `Cn1c2ccccc2c2nn(C(=O)c3ccccc3)c(=O)nc21` the growth was 105% (inactive). For `N#CC1=C(N)Oc2cc(N)ccc2C1c1ccc(F)cc1` (configuration not stated), the growth was -21.9% (active). In the case of `COc1ccc(-c2c3c(N)c4c(nc3nc3c2c(C)nn3-c2ccccc2)CCCCC4)cc1`, the growth is reported as 78.8% (inactive). In the case of `CC(C)OC1=C(Cl)C(=O)c2ccccc2C1=O`, the growth is reported as 97.3% (inactive). `O=c1[nH]c(-c2ccccn2)nc2sc3c(c12)CCCCCC3` was tested, and the growth was 46.4% (inactive). With `COc1c(O)c2c3c(c1OC)-c1ccccc1CC3N(S(=O)(=O)c1ccc(C)cc1)CC2` (configuration not stated) the growth was -0.0173% (active). In the case of `COc1cc(-c2nc3ccccc3o2)cc(CN2CCN(c3ccccc3)CC2)c1O`, the growth is reported as -78% (active). With `O=C1/C(=C/c2ccccc2F)CNC/C1=C\c1ccccc1F` the growth was -56.7% (active). For `CN([N-]C(=O)CC(=O)[N-]N(C)C(=S)c1ccccc1)C(=S)c1ccccc1.[Cu+2]`, the growth was -83.9% (active). For `COC(=O)c1ccc(C(=O)Nc2ccccc2N)cc1`, the growth was 77.7% (inactive). `COc1ccc(NC(=O)COc2ccccc2)c(C(N)=O)c1` was tested, and the growth was -70% (active). In the case of `Cn1c2ccccc2c2nn(Cc3ccccc3)c(=O)nc21`, the growth is reported as 112% (inactive). With `CCCCNNC(=O)c1ccc(Br)cc1` the growth was 36.5% (inactive). For `Cc1nc2cc(Nc3nc(Nc4ccc(F)cc4)nc(-c4cccs4)n3)ccc2n1Cc1ccccc1`, the growth was 43.8% (inactive). For `Cc1ccc(C2SCC(=O)N2NC(=O)c2[nH]c3ccc(F)cc3c2-c2ccccc2)cc1` (configuration not stated), the growth was 96.3% (inactive). With `O=S(=O)(OCCO)c1ccccc1` the growth was 98.2% (inactive). In the case of `Cc1ccc(S(=O)(=O)N2CCc3ccc(O)c4c3C2CCc2ccccc2-4)cc1` (configuration not stated), the growth is reported as 97.7% (inactive). In the case of `Cc1nc2cc(Nc3nc(N4CCOCC4)nc(N4CCN(C)CC4)n3)ccc2n1Cc1ccccc1`, the growth is reported as 100% (inactive). With `Clc1ccc(C2=NN(c3ccccc3)[C@H](c3cn(-c4ccccc4)nc3-c3ccccc3)C2)cc1` the growth was 99.8% (inactive). With `COc1cccc(OC)c1OC(=O)c1ccccc1` the growth was 97.5% (inactive). With `CCSc1nnc2c3cc(Br)ccc3n(C)c2n1` the growth was 104% (inactive). In the case of `Cc1nn(-c2ccccc2)c2nc3nc4c(c(N)c3c(-c3ccc(Cl)cc3)c12)CCCC4`, the growth is reported as 97% (inactive). In the case of `Cc1ccc(S(=O)(=O)N(c2ccc(Cl)cc2)c2ccc(Br)cc2C(=O)O)cc1`, the growth is reported as 107% (inactive). For `Cc1ccc2c(c1)c(Sc1ccc(C(=O)NO)cc1)c1n2CN(C)CC1`, the growth was 18.9% (inactive). For `COc1cc(CNCCCN2C(=O)c3ccc4c5c(ccc(c35)C2=O)C(=O)N(CCCNCc2cc(OC)c(OC)c(OC)c2)C4=O)cc(OC)c1OC`, the growth was -71.5% (active). With `CCCCCCCCCCCC(=O)[O][Sn]([CH2]CCC)([CH2]CCC)[CH2]CCC` the growth was -91.6% (active). With `COc1cc(NC(=O)COc2ccccc2)c(C(N)=O)cc1OC` the growth was -77.5% (active). In the case of `C=CC(=O)N1CC2(CCC(n3nc(-c4ccc(Oc5ccccc5)cc4)c4c(N)ncnc43)CC2)C1`, the growth is reported as -81.1% (active). In the case of `CC(=O)OC[C@H](O)[C@@]1(O)CC[C@H]2[C@@H]3CCC4=CC(=O)CC[C@]4(C)[C@H]3[C@@H](O)C[C@@]21C`, the growth is reported as 119% (inactive). With `Cc1ccc(S(=O)(=O)N2CCc3ccc(O)c4c3C2Cc2cc(Cl)ccc2-4)cc1` (configuration not stated) the growth was 8.9% (active). `COc1cc(/C=C/C(=O)C(=Cc2ccc(F)c(F)c2)C(=O)/C=C/c2ccc(O)c(OC)c2)ccc1O` was tested, and the growth was 0.136% (active). With `CCOC(=O)c1cc2c(n(C)c1=O)-c1cnn(-c3ccc(OC)cc3)c1CC2` the growth was 92.6% (inactive). In the case of `Cc1ccc(S(=O)(=O)N2CCc3ccc(O)c4c3C2Cc2ccc3c(c2-4)OCO3)cc1` (configuration not stated), the growth is reported as -4.03% (active). In the case of `O=C(Nc1nc2ccccc2[nH]1)C(=O)Nc1nc2ccccc2[nH]1`, the growth is reported as 101% (inactive).

These molecules were tested on SW-620 colon in the same assay as above. Details: 10 µM unless noted.
With `NC(=O)c1cc(Cl)ccc1NC(=O)COc1ccccc1` the growth was 35.3% (inactive). With `CCC12CCC3c4ccc(O)cc4CCC3C1CC(O)C2O` (configuration not stated) the growth was 43% (inactive). In the case of `CCCCCn1c(=N)n(CC(O)COc2cccc(C)c2)c2ccccc21` (configuration not stated), the growth is reported as 10.8% (inactive). `Cn1c2ccccc2c2nn(C(=O)c3ccccc3)c(=O)nc21` was tested, and the growth was 100% (inactive). In the case of `CC(C)OC1=C(Cl)C(=O)c2ccccc2C1=O`, the growth is reported as 56.6% (inactive). In the case of `COc1c(O)c2c3c(c1OC)-c1ccccc1CC3N(S(=O)(=O)c1ccc(C)cc1)CC2` (configuration not stated), the growth is reported as 30% (inactive). `COc1cc(-c2nc3ccccc3o2)cc(CN2CCN(c3ccccc3)CC2)c1O` was tested, and the growth was 94.3% (inactive). For `COC(=O)c1ccc(C(=O)Nc2ccccc2N)cc1`, the growth was 72.3% (inactive). For `FC(F)(F)c1cc(CNc2ncc(Br)c(Cl)n2)cc(C(F)(F)F)c1`, the growth was 105% (inactive). For `COc1ccc(NC(=O)COc2ccccc2)c(C(N)=O)c1`, the growth was 27.1% (inactive). In the case of `Cn1c2ccccc2c2nn(Cc3ccccc3)c(=O)nc21`, the growth is reported as 99.3% (inactive). For `CCCCNNC(=O)c1ccc(Br)cc1`, the growth was 32.6% (inactive). In the case of `O=S(=O)(OCCO)c1ccccc1`, the growth is reported as 101% (inactive). For `Cc1ccc(S(=O)(=O)N2CCc3ccc(O)c4c3C2CCc2ccccc2-4)cc1` (configuration not stated), the growth was 102% (inactive). For `COc1cccc(OC)c1OC(=O)c1ccccc1`, the growth was 102% (inactive). With `Cc1ccc(S(=O)(=O)N(c2ccc(Cl)cc2)c2ccc(Br)cc2C(=O)O)cc1` the growth was 104% (inactive). For `Cc1ccc2c(c1)c(Sc1ccc(C(=O)NO)cc1)c1n2CN(C)CC1`, the growth was 7.66% (active). `COc1cc(CNCCCN2C(=O)c3ccc4c5c(ccc(c35)C2=O)C(=O)N(CCCNCc2cc(OC)c(OC)c(OC)c2)C4=O)cc(OC)c1OC` was tested, and the growth was -69.8% (active). With `COc1cc(NC(=O)COc2ccccc2)c(C(N)=O)cc1OC` the growth was 26.8% (inactive). With `CC(=O)OC[C@H](O)[C@@]1(O)CC[C@H]2[C@@H]3CCC4=CC(=O)CC[C@]4(C)[C@H]3[C@@H](O)C[C@@]21C` the growth was 102% (inactive). `Cc1ccc(S(=O)(=O)N2CCc3ccc(O)c4c3C2Cc2cc(Cl)ccc2-4)cc1` (configuration not stated) was tested, and the growth was 33.1% (inactive). `CCOC(=O)c1cc2c(n(C)c1=O)-c1cnn(-c3ccc(OC)cc3)c1CC2` was tested, and the growth was 119% (inactive). `Cc1ccc(S(=O)(=O)N2CCc3ccc(O)c4c3C2Cc2ccc3c(c2-4)OCO3)cc1` (configuration not stated) was tested, and the growth was 37.2% (inactive).
